JMJD2A Tudor: blocks the human JMJD2A Tudor domain. O75164. AlphaScreen JMJD2A-Tudor / H3K4me3 peptide binding. Potency, µM (doses to about 114 µM), without a hit: at the top dose activity change, negative = inhibition, most hits filed as inhibitors. 4.4% of 390,000 active. AID 504339; also: % is scaled to controls: 0 for no effect and ±100 for the full control effect; nearly all actives have a fitted effect of over 50% in size
Target sequence (O75164 whole entry, looked up, the tested form may be a part): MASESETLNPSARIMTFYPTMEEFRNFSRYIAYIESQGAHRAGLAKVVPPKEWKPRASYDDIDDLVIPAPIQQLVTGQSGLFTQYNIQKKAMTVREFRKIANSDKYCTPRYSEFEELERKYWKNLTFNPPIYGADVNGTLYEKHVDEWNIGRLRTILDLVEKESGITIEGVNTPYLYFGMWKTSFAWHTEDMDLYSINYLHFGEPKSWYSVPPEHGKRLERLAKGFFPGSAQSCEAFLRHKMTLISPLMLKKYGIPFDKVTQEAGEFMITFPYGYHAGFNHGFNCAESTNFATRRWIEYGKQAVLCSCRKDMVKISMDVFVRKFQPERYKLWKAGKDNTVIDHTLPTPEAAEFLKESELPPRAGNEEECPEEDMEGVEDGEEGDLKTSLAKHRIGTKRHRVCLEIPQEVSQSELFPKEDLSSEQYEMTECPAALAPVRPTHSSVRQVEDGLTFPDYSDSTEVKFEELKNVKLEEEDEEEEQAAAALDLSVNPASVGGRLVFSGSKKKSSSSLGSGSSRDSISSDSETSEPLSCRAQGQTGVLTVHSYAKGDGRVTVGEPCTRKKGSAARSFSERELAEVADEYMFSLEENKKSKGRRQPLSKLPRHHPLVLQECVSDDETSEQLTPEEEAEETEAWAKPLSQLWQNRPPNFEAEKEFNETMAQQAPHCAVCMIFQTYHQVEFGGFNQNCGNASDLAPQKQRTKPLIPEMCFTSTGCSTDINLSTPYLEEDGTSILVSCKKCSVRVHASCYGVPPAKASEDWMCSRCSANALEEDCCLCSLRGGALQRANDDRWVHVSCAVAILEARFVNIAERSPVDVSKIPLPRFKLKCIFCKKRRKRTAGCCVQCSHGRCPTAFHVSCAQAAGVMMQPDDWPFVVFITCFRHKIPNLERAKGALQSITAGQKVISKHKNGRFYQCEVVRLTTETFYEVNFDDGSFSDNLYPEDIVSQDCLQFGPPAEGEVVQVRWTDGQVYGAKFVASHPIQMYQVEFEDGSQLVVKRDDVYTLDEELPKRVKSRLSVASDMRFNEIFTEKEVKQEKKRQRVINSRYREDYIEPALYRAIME
BAZ2B inh: blocks human BAZ2B; Q9UIF8; AlphaScreen BAZ2B-H3K14Ac peptide displacement; Potency, µM (titrated, usually from 114 µM), without a hit: at the top dose activity change, negative = inhibition, usual class: inhibitors; 4.4% of 360,000 active; also: % is scaled to controls: 0 for no effect and ±100 for the full control effect; nearly all actives have a fitted effect of over 60% in size
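In this displacement format the biotinylated H3(5-23) peptide acetylated at Lys14 serves as ligand at 50 nM, with BAZ2B at 50 nM in PBS pH 7.4 containing 0.01% Tween-20. Donor and acceptor beads are 10 ug/mL final.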
G9a block: G9a (human) methyltransferase inhibition; Q96KQ7; G9a H3K9 monomethylation, AlphaScreen, 2 h; Potency, µM (top dose mostly 102 µM), for the others: at the top dose activity, negative = inhibition, most hits filed as inhibitors; 8.8% of 350,000 active; also: % is scaled to controls: 0 for no effect and ±100 for the full control effect; nearly all actives have a fitted effect of over 75% in size
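Quantitative HTS format: methyltransferase activity on a biotin-tagged H3K9 peptide is measured by AlphaScreen, using a rabbit anti-monomethyl-H3K9 antibody with streptavidin donor and anti-IgG acceptor beads. Final levels are 20 nM enzyme, 500 nM peptide, 20 uM SAM; 2 h RT.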
L3MBTL1 block: L3MBTL1 (human) inhibition. AlphaScreen L3MBTL1–H3K9me1 peptide binding. Potency, µM (highest dose often 57.1 µM), inactives show top-dose activity, negative = inhibition, usual class: inhibitors. 0.66% of 230,000 active. AID 485360; also: % is scaled to controls: 0 for no effect and ±100 for the full control effect; nearly all actives have a fitted effect of over 60% in size
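AlphaScreen assay: L3MBTL1 (50 nM final) was preincubated 30 min at room temperature with biotinylated H3(1-15)K9me1 peptide (75 nM final), then 30 min with library compounds; streptavidin donor and nickel chelate acceptor beads (10 ug/mL final) added, 30 min dark.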
Sfp PPTase inh: inhibitors of Bacillus subtilis Sfp phosphopantetheinyl transferase. Q9F4F7. Biochemical Sfp PPTase activity, qHTS. Potency, µM, without a hit: largest response in the series, negative = inhibition, hits mostly inhibitors. 3.5% of 310,000 active. AID 1490;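 also: the enzyme is Sfp with the accession as filed and its product quenches rhodamine fluorescence; 0% = enzyme reaction without inhibitor and -100% = no enzyme wells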
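Fluorescence-quenching assay: 15 nM Sfp-PPTase preincubated 15 min at room temperature with compound, then 5 uM rhodamine-CoA and 12.5 uM BHQ-2-labelled YbbR peptide added. Fluorescence (ex 525/em 598 nm) read at start and after 30 min; difference gives rate.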
HP1b chromo inh: HP1-beta chromodomain-methylated histone interaction inhibition; P83916; AlphaScreen HP1-beta / biotin-H3K9me3 peptide binding; Potency, µM (highest dose often 114 µM), without a hit: at the top dose activity change, negative = inhibition, usual class: inhibitors; 0.56% of 390,000 active; also: nearly all actives have a fitted effect of over 70% in size
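Compound inhibition of the preformed complex between 50 nM HP1-beta and 50 nM biotinylated H3K9me3 peptide was read by AlphaScreen. Buffer was PBS pH 7.4 with 0.01% Tween-20. Incubations ran 30 min at room temperature, with 10 ug/mL donor/acceptor beads.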
* marks the source's active call; other numbers are inactive results; ? = inconclusive; . = not tested or not shown; ! = not confirmed by another sample; [ ] = dose if it differs, or a comment. In the library only some 12% were active in any assay of this set; here they are far more common. Calls follow the shape of the dose curve; as a rule, active = well fitted curve in the direction sought with a large enough effect; inconclusive = small, poorly fitted or top-dose-only effect, or another doubt; inactive = no such curve, though single readings can be large; an effect the other way counts as inactive or inconclusive. Potency is read from the fitted curve at half-maximal effect.

SMILES	JMJD2A Tudor	BAZ2B inh	G9a block	L3MBTL1 block	Sfp PPTase inh	HP1b chromo inh
COc1ccc(CN2CCN(C(=O)C3CCN(C(=O)Nc4ccccc4)CC3)CC2)cc1OC	-7%	.	.	1%	.	50%
CCCOc1ccccc1/C=C1/C(=O)ON=C1C	0%	-35%	-22%	.	56µM*	28%
Cc1nn2c(=O)cc(COC(=O)c3ccccc3NC(=O)c3cccs3)nc2s1	6%	-2%	0%[12.7 µM]	.	.	21%
NC1=NCC2c3ccccc3Cc3ccccc3N12 (stereo not drawn)	.	.	43%[59 µM]	.	20%	.
CCc1nnc(NC(=O)c2ccc(S(=O)(=O)N(CCOC)CCOC)cc2)o1	45µM*	28µM*	4µM*	-28%	?	42%
COc1ccc(OC)c(NC(=O)CCn2cccc2)c1	-30%	50µM*	?	-16%	10%	-16%
O=C1O[C@H]([C@@H](O)CO)C(O)=C1O	-16%	1%	13µM*!	?	1%	47%
COc1ccc(CC(=O)Nc2ccc(N3CCCC3)c(C)c2)cc1	?	?	8.9µM*	.	-15%	?
O=C(Nc1ccccc1)c1nc[nH]c1C(=O)NCc1ccccc1	-26%	-9%	-3%[0.501 µM]	-2%	.	52%
Cc1cccc(C#Cc2ccccc2)n1	?	-8%	20µM*!	4%	50µM*!	55%
N#Cc1ccc2c(c1)C[C@]1(c3ccsc3)Oc3c(c(=O)oc4ccc(F)cc34)C2O1	.	?	.	.	-18%	.
Cc1ccc(S(=O)(=O)/N=C/c2ccc(N(C)C)cc2)cc1	-9%	1%	17%[59 µM]	8%	23%	19%
CCc1cccc(C)c1NC(=O)NC1COc2ccccc2C1 (stereo not drawn)	-8%	6%	3%[59 µM]	.	.	23%[57 µM]
O=C(NCCOC(=O)Nc1cccc2ccccc12)OCc1ccccc1	-16%	.	.	.	.	23%
COc1ccc(C(=O)Nc2ccc3c(c2)CCCN3S(=O)(=O)c2ccc(C)cc2)c(OC)c1	1%	-16%	18%[59 µM]	.	.	38%
Nc1c(C(=O)Nc2ccc(OC(F)(F)F)cc2)sc2nc(-c3ccncc3)ccc12	-1%	1%	?	.	.	49%
CCc1ccc(Nc2n[n+](-c3ccccc3)c(-c3cc(OC)c(OC)cc3Br)s2)cc1	79µM*	32µM*	?	-3%	-8%	-6%
CCOc1ccc(C(=O)N/N=C/c2ccccc2[N+](=O)[O-])cc1	-8%	-4%	15%	1%	-3%	33%
CCOC(=O)CC1=NN(c2ccccc2)C(=O)/C1=C\c1ccc(N(C)C)cc1	10µM*	5.6µM*	4.5µM*	-4%	7%	?
CCOc1ccccc1NC(=S)/C(=C(\[O-])c1ccc2c(c1)OCCO2)[n+]1ccc(CC)cc1	-34%[57.1 µM]	?	8.9µM*	.	?	?
O=C(CCn1nnc2ccccc21)Nc1nnc(Cc2ccccc2)s1	-19%	4%	?	-11%	50µM*	15%
CCn1ccnc1CNC(=O)CC1C(=O)NCCN1Cc1ccccc1F (stereo not drawn)	-3%	-10%	20%[12.7 µM]	8%	2%	26%
COc1ccc(C(=O)Nn2c(CCC(=O)O)ccc2-c2ccc(C)cc2)cc1OC	50µM*	-25%	-30%	0%	3%	-19%
S=C1Cc2ccccc2N1	79µM*	-35%	4.5µM*	-10%	3.2µM*	?
CC(Oc1ccccc1)C(=O)OCC(=O)N1CC(=O)Nc2ccccc21 (stereo not drawn)	1%	-14%	10%	8%	8%	45%

Screening data (PubChem BioAssay)
